In PubChem BioAssay AID504832 (National Center for Advancing Translational Sciences (NCATS), 2011):
Hit rate of the full screen: of about 310,000 compounds, about 18,000 (5.8%) were called active. A call without a number means that no potency is given here. Roughly 22% stayed inconclusive and do not appear here. The call rests on the fitted dose curve; in most records, active means well fitted inhibition curve with a large enough effect; inconclusive means small, poorly fitted or top-dose-only effect, or another doubt; inactive means no such curve, though single readings can be large or run the other way. The full list was thinned out, with actives kept by preference.
Potency means the concentration at half of the fitted maximal effect.

Experiment: Primary qHTS for delayed death inhibitors of the malarial parasite plastid, 48 hour incubation
Conditions: P. falciparum luciferase growth in erythrocytes; series mostly up to 28.7 µM
Summary of the method: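 A one-generation exposure of luciferase-tagged malaria parasites in RPMI 1640/Albumax erythrocyte culture, 37 C and 5% CO2. Inhibition is inferred from decreased luminescence after adding detection reagent.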
With `CCn1nccc1C(=O)Nc1ccc(S(=O)(=O)NC23CC4CC(CC(C4)C2)C3)cc1` the Potency was 6.57 µM (active). With `CCOc1ccc(NS(=O)(=O)c2cc(C)c(C)cc2C)cc1` the Potency was “inactive”. With `O=C(Cc1cccs1)Nc1ccc([N+](=O)[O-])cc1` the Potency was “inactive”. For `COc1ccccc1N1CCN(C(=O)c2ccc(NC3=NC4CS(=O)(=O)CC4S3)cc2)CC1` (stereo not drawn), the Potency was “inactive”. For `COc1ccc(-c2cc(C(=O)NCCCN3CCOCC3)no2)cc1`, the Potency was “inactive”. With `Cc1ccc(OCCOc2cccc(/C=N/NC(N)=O)c2)cc1` the Potency was “inactive”. In the case of `CCc1ccc(/C=N/NC(=O)c2nnn(-c3nonc3N)c2CN2CCc3ccccc32)cc1`, the Potency is reported as “inactive”. With `COC(=O)c1ccc2ccccc2c1OC1OC(CO)C(O)C(O)C1NC(C)=O` (stereo not drawn) the Potency was “inactive”. With `Cc1ccc(-c2c[n+](CC(=O)Nc3ccccc3)c3n2CCC3)cc1` the Potency was 7.38 µM (active). With `CC(C)c1nnc(NC(=O)CCC(=O)N2CCN(c3cccc(Cl)c3)CC2)s1` the Potency was “inactive”. With `CCc1nnc(NC(=O)C2CCN(C(=O)c3ccccc3C)CC2)s1` the Potency was “inactive”. In the case of `C=CCn1c(SCC(=O)Nc2ccc(NC(C)=O)cc2)nc2sc(C)c(C)c2c1=O`, the Potency is reported as “inactive”. For `O=S(=O)(c1ccccc1)N1CCC(c2ccccc2)CC1`, the Potency was “inactive”. With `NC(=O)CCN1CCN(S(=O)(=O)/C=C/c2ccccc2)CC1` the Potency was “inactive”. With `COc1cc(NS(=O)(=O)c2ccc(NC(=S)NC(=O)c3ccccc3)cc2)nc(OC)n1` the Potency was “inactive”. In the case of `COc1ccc(OC)c(NC(=O)c2cccc(S(=O)(=O)N3CCN(C(C)=O)CC3)c2)c1`, the Potency is reported as “inactive”. For `CCOc1ccc(NC(=S)N2CCC(N(C)CC3CCCO3)CC2)cc1` (stereo not drawn), the Potency was “inactive”. With `Cc1ccc2nc(-c3cccc(Br)c3)cc(C(=O)Nn3cnnc3)c2c1` the Potency was “inactive”. With `CNC(=O)C1CC(=O)N(c2ccc(OCC(=O)Nc3ccccc3C)cc2)C1` (stereo not drawn) the Potency was “inactive”. For `CCCCn1c(N)c(N(CCC(C)C)C(=O)CC2OC(=O)c3ccccc32)c(=O)[nH]c1=O` (stereo not drawn), the Potency was 8.28 µM (active). In the case of `COc1ccc(-c2[nH]ncc2CN(C)Cc2cccnc2)c(F)c1`, the Potency is reported as “inactive”. In the case of `CCN(CC)c1ccc(NC(=O)CN2CCN(c3ccccn3)CC2)cc1`, the Potency is reported as “inactive”. With `CC(Cc1ccccc1)C(=O)N(C)Cc1ccccc1` (stereo not drawn) the Potency was “inactive”. For `Cc1nn(-c2ccccc2)c2c1c(C)c(CCC(=O)NCC1CCCO1)c(=O)n2C` (stereo not drawn), the Potency was “inactive”. With `CCOC(=O)c1c(CN(C)C)n(-c2ccccc2)c2cc(Br)c(O)cc12` the Potency was 1.17 µM (active). With `Cn1c(CCC(=O)Nc2ccccc2F)nnc1SCC(=O)Nc1ccccc1Cl` the Potency was “inactive”. With `CCCCn1c(N)c(N(CCC(C)C)C(=O)c2ccc([N+](=O)[O-])o2)c(=O)[nH]c1=O` the Potency was “inactive”. In the case of `COC(=O)C(C)Oc1ccc2c(c1)O/C(=C\c1cccc(Br)c1)C2=O` (stereo not drawn), the Potency is reported as 13.1 µM (active). With `COc1ccc(NC(=S)NCC2CCN(c3ccc(OC)cc3)C2)cc1` (stereo not drawn) the Potency was 11.7 µM (active). In the case of `O=C1CCCN1C(=O)COc1ccc([N+](=O)[O-])cc1`, the Potency is reported as “inactive”. In the case of `COc1ccc(Cl)cc1NS(=O)(=O)c1cccc(C(=O)NCC2CCCO2)c1` (stereo not drawn), the Potency is reported as “inactive”. For `CN(C(=O)COC(=O)c1cc(-c2ccco2)nc2ccccc12)C1CCS(=O)(=O)C1` (stereo not drawn), the Potency was “inactive”. With `CCOC(=O)C1(Cc2cccc(OC)c2)CCN(Cc2csc(C(C)=O)c2)CC1` the Potency was “inactive”. For `CCc1ccc(C(=O)N2CCN(S(=O)(=O)c3sc(C(=O)O)c(C)c3C(=O)O)CC2)cc1`, the Potency was “inactive”. For `Cc1c(NC(=O)c2c([N+](=O)[O-])cnn2C)c(=O)n(-c2ccccc2)n1C`, the Potency was “inactive”. For `COc1ccc(NC(=S)NCCNC(C)=O)cc1`, the Potency was “inactive”. With `CCOC(=O)N1CCN(CC(=O)c2c(C)[nH]c3ccccc23)CC1` the Potency was “inactive”. With `CC(=O)Nc1ccc(S(=O)(=O)N2CCN(S(=O)(=O)c3cccs3)CC2)cc1` the Potency was “inactive”. With `CC(=O)N1CCC(C(=O)OCc2ccc(Cl)cc2)(c2ccccc2)CC1` the Potency was “inactive”. With `Cc1ccccc1Nc1nnc(C)c(=O)[nH]1` the Potency was “inactive”. For `O=C(NC1CCCCCC1)C1CCN(C(=O)c2ccc(Cl)cc2)CC1`, the Potency was “inactive”. With `CCCSc1nc2c(c(=O)[nH]c(=O)n2C)n1CCc1ccccc1` the Potency was “inactive”. With `COc1ccc(/C=C2\SC(=S)N(CCC(=O)Nc3cccc(C(=O)O)c3)C2=O)cc1OC` the Potency was “inactive”. For `CCc1ccc(OC(C)C(=O)Nc2ccc(S(=O)(=O)Nc3cc(C)on3)cc2)cc1` (stereo not drawn), the Potency was “inactive”. With `Cc1nc2sccn2c(=O)c1S(=O)(=O)NCCc1ccccc1` the Potency was “inactive”. With `COc1ccc(OC)c(C2C3=C(N=c4s/c(=C\c5cccc(O)c5)c(=O)n42)c2ccccc2CC3)c1` (stereo not drawn) the Potency was 5.86 µM (active). For `NC1=NC[C@@H](Cc2ccc(O)cc2)N1CC1CCCCC1`, the Potency was 6.57 µM (active). With `Cc1ccc(S(=O)(=O)N(C)CC(=O)OCC(=O)Nc2ccccc2)cc1` the Potency was “inactive”. In the case of `COc1cccc(/C=C/C(=O)OCC(=O)N2CCN(c3ccccc3)CC2)c1`, the Potency is reported as “inactive”. In the case of `CC1(C)CC(N2CCN(C(c3ccccc3)c3ccccc3)CC2)=CC(=[N+]2CCCCC2)C1`, the Potency is reported as 0.415 µM (active). With `COc1cc(OC)c(C(=O)OCC(=O)N2CC(=O)Nc3ccccc32)cc1OC` the Potency was “inactive”. In the case of `CCOc1ccc(-c2nnc(-c3ccco3)o2)cc1`, the Potency is reported as “inactive”. For `CC(C)c1ccc(/C=C/C(=O)NCCCN2CCOCC2)cc1`, the Potency was “inactive”. In the case of `Cc1ccccc1NCC(=O)N/N=C\c1ccc([N+](=O)[O-])s1`, the Potency is reported as 9.28 µM (active). In the case of `CC1CCc2sc3nc(N4CCN(CCO)CC4)n4ncnc4c3c2C1` (stereo not drawn), the Potency is reported as “inactive”. For `CCCOC(=O)c1cc2ccccc2oc1=O`, the Potency was “inactive”. In the case of `COc1cccc(-c2cc3nc4c(c(N5CCC6(CC5)OCCO6)n3n2)CCCC4)c1`, the Potency is reported as 2.94 µM (active). For `Cc1nc2c(c(=O)n1Cc1ccco1)c1nc3ccccc3nc1n2Cc1ccccc1`, the Potency was 9.28 µM (active). With `Cc1[nH]c2ccccc2c1C(=O)CN1CC(C)CC(C)C1` (stereo not drawn) the Potency was “inactive”. With `CCS(=O)(=O)N1CCN(C(=O)c2cccs2)CC1` the Potency was “inactive”. In the case of `O=C(NCc1ccco1)c1nc(-c2ccccc2)n(-c2ccccc2)n1`, the Potency is reported as “inactive”. For `CCOC(=O)Cc1csc(NC(=O)C(C)(C)C)n1`, the Potency was “inactive”. In the case of `Cc1ccccc1N(C(=O)CNC(=O)c1cccs1)C(C(=O)NC1CCCC1)c1ccncc1` (stereo not drawn), the Potency is reported as “inactive”. In the case of `Clc1ccc(C[n+]2cc(-c3ccc(Cl)cc3)n3c2CCC3)cc1`, the Potency is reported as 0.828 µM (active). With `COc1ccccc1S(=O)(=O)c1c(C)cc(C)[nH]c1=O` the Potency was “inactive”. With `CCOC(=O)Cc1csc(SCC(=O)Nc2ccc(C)cc2F)n1` the Potency was “inactive”. With `Cc1nn2c(c1-c1ccccc1)N=C(c1ccco1)CC2c1ccccc1` (stereo not drawn) the Potency was 14.7 µM (active). In the case of `Cc1cc(C(C)(C)C)cc(S(=O)(=O)Nc2ccc(C(=O)O)cc2)c1C`, the Potency is reported as “inactive”.
